Our source for the growth values is PubChem BioAssay (NCI).

This is part of a sample that, as a whole, favours compounds with a hit. Of some 83,000 tested, about 20% had one in any assay.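 Assay: single dose, 48 h. Readout: percent growth (0 = no net growth; negative = cell death). Active: <10.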 Values without a mark were called inactive. Activity calls are given as the source filed them.

Common to all, as to experiment: NCI-60 one-dose screen, 48 h (100 = growth as untreated, 0 = no growth, -100 = all killed)
Common to all, as to details: 10 µM unless noted

Test [1] has as its system SR leukemia.
Test [2] concerns RPMI-8226 leukemia.
The subject of test [3] is OVCAR-8 ovarian.
Test [4] relates to OVCAR-5 ovarian.
Test [5] relates to OVCAR-4 ovarian.
For test [6], the system named is SK-OV-3 ovarian.
Test [7] relates to IGROV1 ovarian.
The subject of test [8] is OVCAR-3 ovarian.
The subject of test [9] is HS 578T breast.
The test system of test [10] is NCI/ADR-RES ovarian.
Test [11] relates to T-47D breast.
Test [12] deals with MDA-MB-435 melanoma.
Test [13] has as its system SW-620 colon.
Test [14] relates to MCF7 breast.
For test [15], the system named is HCT-116 colon.
The test system of test [16] is HCC-2998 colon.
The test system of test [17] is KM12 colon.
The subject of test [18] is BT-549 breast.

As to `COc1cc(-c2nn(-c3ccc(NC(=O)Nc4ccc(Cl)c(Cl)c4)cc3)cc2-c2ccncc2)ccc1Cl`, the growth in test [1] was 6.61% (active); in [2] it was -15.3% (active); in test [3], 29.1%; in test [4], 72.8%; in test [5] it was 36.7%; in [6], 62.8%. In addition, the growth was 36.9% in test [7]; 24.1% in test [8]; -26.9% (active) in [9]; 16.1% in [10]; 47.5% in test [11]; 29.1% in test [12]. The growth in test [13] is 35.2%; in test [14], 28.4%; in test [15] it was 13.4%; in test [16], 21.8%; in test [17], 16.1%.
For the compound `COc1cccc(NC(=O)NCCNc2nccc(-c3c(-c4ccc(F)cc4)nc4sccn34)n2)c1`, the growth in [1] is 88.3%; in test [2], 82.2%; in test [3] it was 65.5%; in test [4], 87%; in test [5], 96%; in [6], 77.9%. Besides, the growth is 60.5% in [7]; 90.4% in [8]; 110% in [9]; 91.2% in test [10]; 71.8% in test [11]; 76.9% in test [12]. Also, the growth is 101% in [13]; 32% in test [14]; 67.8% in test [15]; 105% in test [16]; 87.7% in [17].
Regarding `COC(=O)/C(Br)=C/c1c[nH]c2ccc(Br)cc12`, the growth in [1] was -6.18% (active); in [2] it was 53.9%; in test [3], 86.6%; in test [4], 72.3%; in test [5], 87.2%; in test [6], 92%. Besides, the growth in [7] was -17.7% (active); in test [8] it was 82.6%; in test [9], 100%; in [10], 80.4%; in test [11], 72%; in test [12], 85.7%. Besides, the growth in test [13] was 94.4%; in test [14], 75%; in [15], 69.1%; in [16], 102%; in test [17] it was 92%.
For the compound `O=C(O)c1ccc(Br)nc1`, the growth is 95.9% in [1]; 98.7% in test [2]; 98.3% in test [3]; 86.1% in test [4]; 98.6% in test [5]; 92.3% in [6]. Moreover, the growth is 107% in test [7]; 102% in test [8]; 102% in [9]; 102% in [10]; 99.1% in test [11]; 106% in test [18]. In addition, the growth is 103% in [12]; 97.1% in test [13]; 98% in test [15]; 104% in test [16]; 107% in test [17].
As to `CCOC(=O)c1sc(NS(=O)(=O)c2ccccc2)nc1C`, the growth in test [1] is 102%; in test [2], 120%; in test [3] it was 114%; in test [4] it was 107%; in test [5], 111%; in [6], 106%. The growth in [7] was 6.87% (active); in test [8], 133%; in test [9] it was 111%; in test [10] it was 114%; in test [11] it was 111%; in test [12] it was 126%. The growth was 111% in test [13]; 96.2% in test [14]; 57.9% in test [15]; 27.5% in [16]; 129% in test [17].
Consider `CC(=O)N1CCN(CCNC(=O)n2cc(-c3ccncc3)c(-c3cc(O)cc(Cl)c3)n2)CC1`, for which the growth in test [1] was 16.7%; in test [2], 44.9%; in test [3] it was 66%; in [4], 110%; in [5] it was 116%; in test [6], 101%. The growth in test [7] was 76.2%; in test [8], 102%; in test [9], 91.9%; in test [10] it was 101%; in [11], 100%; in test [12], 49.3%. For the same compound, the growth in [13] was 76.8%; in [14], 93.4%; in test [15] it was 43.6%; in test [16] it was 122%; in test [17], 91.3%.
As for `COc1cc(-c2nn(-c3ccc(NC(=O)c4ccc(Cl)c(C(F)(F)F)c4)cc3)cc2-c2ccncc2)ccc1Cl`, the growth is 2.82% (active) in [1]; -23% (active) in [2]; 49.2% in test [3]; 55.7% in test [4]; 46.4% in test [5]; 60.5% in test [6]. Also, the growth is 46.7% in test [7]; 28.7% in [8]; -49.7% (active) in test [9]; 30.7% in test [10]; 26.7% in test [11]; 24.3% in test [12]. Moreover, the growth in [13] was 6.21% (active); in test [14], 21%; in [15], 9.19% (active); in test [16], 31.8%.
`COc1cc(CNC(=O)CCCC/C=C/C(C)C)ccc1OCc1nnc(Nc2ccccc2F)o1`: the growth was 67.3% in test [1]; 64.9% in [2]; 45.2% in [3]; 77.7% in [4]; 0.691% (active) in test [5]; 48.6% in [6]. In addition, the growth in test [7] is 58.4%; in [8] it was 68.3%; in test [9], 83.7%; in [10], 43.3%; in test [11] it was 65%; in test [18], 76.9%. Also, the growth is 100% in test [12]; 66.9% in test [14]; 53.5% in test [15]; 90.8% in test [16]; 78.8% in test [17].
Take `Cc1ccc(OCCn2ccc(=O)n(CCOc3ccc(Cl)cc3C(=O)c3cc(C)cc(C)c3)c2=O)cc1`: the growth in test [1] was 19.7%; in test [2], 34.1%; in test [3], 70%; in [4], 87.2%; in [5], 47.3%; in [6], 59.8%. Also, the growth is 61.4% in test [7]; 25.1% in [8]; 37.2% in test [9]; 20.1% in [10]; 39.5% in test [11]; 55.1% in test [18]. In addition, the growth in test [12] was -3.9% (active); in [13], 29.7%; in [15], 34.5%; in [16], 64.5%; in [17], 36.9%.
